The values below come from PubChem BioAssay (NCI).

About 83,000 compounds went through this panel and 20% of them were active in at least one assay; those are over-represented in the sample as a whole.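 Treatment: one concentration, 48 hours, 96-well format. Scoring: percent growth, with anything below 10 considered active.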 Unmarked numbers belong to inactive results. Activity calls are given as the source filed them.

Some test systems named below: NCI-H23 lung; NCI-H226 lung; NCI-H322M lung; HOP-62 NSCLC; NCI-H460 lung; NCI-H522 lung; A549/ATCC NSCLC; 786-0 renal; COLO 205 colon.
What all share (experiment): NCI-60 one-dose screen, 48 h (100 = growth as untreated, 0 = no growth, -100 = all killed)
Conditions in all cases: 10 µM unless noted

Take `NC(=O)c1cccc(C#CCNC[C@H]2C[C@@H](n3ccc4c(Cl)ncnc43)[C@H](O)[C@@H]2O)c1`: the growth was 99% in the test on NCI-H23 lung; 99.1% in the test with NCI-H226 lung; 94.2% with NCI-H322M lung; 106% in the test on HOP-62 NSCLC; 113% in the test with NCI-H460 lung; 97.3% in the test with NCI-H522 lung. Also, the growth with A549/ATCC NSCLC was 101%; with 786-0 renal, 101%; in the test with COLO 205 colon it was 116%.

With `Cc1ccc(C2=NN(C)C(=O)C3(CCCC3)C2)cc1`, the growth in the test on NCI-H23 lung is 106%; with NCI-H226 lung, 105%; in the test with NCI-H322M lung, 103%; in the test on HOP-62 NSCLC it was 114%; with NCI-H460 lung, 112%; in the test on NCI-H522 lung, 103%. The values for the growth in the test on A549/ATCC NSCLC, in the test with 786-0 renal and in the test on COLO 205 colon were 99.5%, 103% and 115%, respectively.

Turning to `COc1ccc(-c2nc3cc(Cl)c(Cl)cc3n2CC(=O)N=Nc2c(O)[nH]c3ccc(OC)cc23)cc1`, the growth in the test with NCI-H23 lung is 38.7%; in the test with NCI-H226 lung, -38.3% (active); in the test on NCI-H322M lung, 80.4%; with HOP-62 NSCLC it was 43.2%; in the test on NCI-H460 lung it was 56.1%; in the test on NCI-H522 lung, 69.3%. Further, the growth with A549/ATCC NSCLC is 59.8%; with 786-0 renal, 82.5%; in the test with COLO 205 colon it was 31.9%.

As for `COc1cc2nc(Cl)nc(Nc3cccc(C4=Nc5c(N)nc(N)nc5NC(c5ccc(F)cc5)C4)c3)c2cc1OC` (stereo unspecified), the growth in the test on NCI-H23 lung is 75.9%; in the test with NCI-H226 lung, 75.8%; in the test with NCI-H322M lung, 83.8%; with HOP-62 NSCLC it was 12.2%; in the test on NCI-H460 lung it was 21.7%; with NCI-H522 lung, 50%. In addition, the growth in the test on A549/ATCC NSCLC is 64.2%; with 786-0 renal it was 62.1%; with COLO 205 colon, 70.7%.

Turning to `Nc1nc(-c2cccc([N+](=O)[O-])c2)c(N=Nc2ccc([N+](=O)[O-])cc2Cl)s1`, the growth with NCI-H23 lung was 0.802% (active); in the test on NCI-H226 lung it was -2.56% (active); with NCI-H322M lung, 13.8%; with HOP-62 NSCLC, 21.9%; with NCI-H460 lung it was 1.77% (active); with NCI-H522 lung, -3.73% (active). Further, the growth is 15.2% in the test on A549/ATCC NSCLC, 3.66% (active) in the test on 786-0 renal and -61.6% (active) with COLO 205 colon.

Turning to `Nc1nc(-c2cccc([N+](=O)[O-])c2)c(N=Nc2ccc(Br)cc2)s1`, the growth in the test with NCI-H23 lung is -65% (active); in the test on NCI-H226 lung, -39.2% (active); with NCI-H322M lung, -25.4% (active); with HOP-62 NSCLC it was -68.1% (active); in the test with NCI-H460 lung, -61% (active); with NCI-H522 lung it was -48.6% (active). Moreover, the figures for the growth in the test with A549/ATCC NSCLC, in the test on 786-0 renal and with COLO 205 colon were -20.3% (active), -96.4% (active) and -2.36% (active), respectively.

As to `NC(N)=Nc1ccc(Oc2cccc(Nc3ccc(Cl)c(C(F)(F)F)c3)c2)cn1`, the growth is -65.6% (active) with NCI-H23 lung; -48.8% (active) in the test on NCI-H226 lung; -25.9% (active) with NCI-H322M lung; -51.2% (active) in the test on HOP-62 NSCLC; -76.2% (active) in the test with NCI-H460 lung; -59.5% (active) in the test with NCI-H522 lung. Also, the figures for the growth with A549/ATCC NSCLC, with 786-0 renal and in the test on COLO 205 colon were -24.1% (active), -46.3% (active) and -75.9% (active), respectively.

As to `COc1ccc(C2CC(c3cccc(Nc4nc(Cl)nc5cc(OC)c(OC)cc45)c3)=Nc3c(N)nc(N)nc3N2)cc1` (stereo unspecified), the growth is 81.6% with NCI-H23 lung; 84.8% in the test on NCI-H226 lung; 91.5% with NCI-H322M lung; 53.4% with HOP-62 NSCLC; 61.9% in the test on NCI-H460 lung; 78.6% in the test on NCI-H522 lung. Moreover, the growth in the test on A549/ATCC NSCLC is 82.3%; in the test with 786-0 renal, 71.4%; with COLO 205 colon, 96.4%.

As for `Nc1nc(-c2cccc([N+](=O)[O-])c2)c(N=Nc2ccccc2)s1`, the growth in the test with NCI-H23 lung was 70.2%; in the test with NCI-H226 lung it was 73.1%; in the test on NCI-H322M lung it was 76.2%; in the test with HOP-62 NSCLC, 80.6%; with NCI-H460 lung, 56.6%; in the test on NCI-H522 lung it was 48.6%. The growth with A549/ATCC NSCLC was 60%; with 786-0 renal, 59.7%; in the test with COLO 205 colon it was 63.1%.

With `CC(C)(C)c1ccc(C(=O)Nc2sc3c(c2C(N)=O)CC/C(=N\O)C3)cc1`, the growth was 7.05% (active) with NCI-H23 lung; 17.5% in the test with NCI-H226 lung; 56.9% in the test on NCI-H322M lung; 51.9% with HOP-62 NSCLC; 4.25% (active) in the test on NCI-H460 lung; -2.43% (active) in the test with NCI-H522 lung. Moreover, the growth in the test on A549/ATCC NSCLC is 24.1%; in the test with 786-0 renal it was 27.5%; in the test on COLO 205 colon it was 4.38% (active).

With `CC[C@]12C=CCN3CC[C@@]4(c5cc(NC(=O)COc6cc(O)c7c(=O)cc(-c8ccccc8)oc7c6)c(OC)cc5N(C)[C@H]4[C@@](O)(C(=O)OC)[C@@H]1OC(C)=O)[C@@H]32`, the growth with NCI-H23 lung was -92.9% (active); in the test on NCI-H226 lung, -70.4% (active); in the test on NCI-H322M lung it was -51.8% (active); in the test with HOP-62 NSCLC it was -73.6% (active); in the test on NCI-H460 lung, -57.7% (active); in the test with NCI-H522 lung it was -49.7% (active). The growth was -68.5% (active) in the test with A549/ATCC NSCLC, -59.9% (active) in the test on 786-0 renal and -81% (active) in the test with COLO 205 colon.

As to `NC(N)=Nc1ccc(Oc2cccc(Oc3ccc(Cl)c(C(F)(F)F)c3)c2)cn1`, the growth in the test with NCI-H23 lung was -83.5% (active); in the test on NCI-H226 lung, -73.4% (active); in the test with NCI-H322M lung, -6.46% (active); in the test on HOP-62 NSCLC it was -56% (active); in the test with NCI-H460 lung, -78.8% (active); in the test on NCI-H522 lung it was -67.9% (active). In addition, the growth with A549/ATCC NSCLC is -67.1% (active); in the test on 786-0 renal, -82% (active); in the test with COLO 205 colon it was -68.2% (active).

`C#C[C@]1(O)CC[C@H]2[C@@H]3CC=C4c5sc(-c6cccc(O)c6)nc5CC[C@]4(C)[C@H]3CC[C@@]21C`: the growth in the test with NCI-H23 lung was -26.8% (active); with NCI-H226 lung, -29.4% (active); with NCI-H322M lung it was -5.55% (active); in the test with HOP-62 NSCLC, -20.8% (active); in the test on NCI-H460 lung, -52.9% (active); in the test on NCI-H522 lung it was 3.14% (active). In addition, the growth is -16.2% (active) in the test with A549/ATCC NSCLC, -57.6% (active) with 786-0 renal and -25.3% (active) in the test on COLO 205 colon.

Consider `C#C[C@]1(O)CC[C@H]2[C@@H]3CC=C4c5sc(-c6ccc(C)cc6)nc5CC[C@]4(C)[C@H]3CC[C@@]21C`, for which the growth in the test with NCI-H23 lung was 46.4%; in the test on NCI-H226 lung it was 99.3%; in the test on NCI-H322M lung, 33%; in the test with HOP-62 NSCLC, 23.2%; with NCI-H460 lung, -0.692% (active); with NCI-H522 lung it was 27.6%. In addition, the growth in the test on A549/ATCC NSCLC is 38.3%; with 786-0 renal it was -52.5% (active); with COLO 205 colon it was 104%.
